# Screen size: about 360,000 compounds; about 11,000 (3.1%) were called active. Entries that show only a call come without a potency. Another 4% or so got no clear call; they are omitted. The call rests on the fitted dose curve; in most records, active means well fitted inhibition curve with a large enough effect; inconclusive means small, poorly fitted or top-dose-only effect; inactive means no such curve, though single readings can be large or run the other way. This excerpt belongs to a sample that is enriched for actives.
# Molecular target: Schistosoma mansoni thioredoxin glutathione reductase (TGR) (UniProt Q962Y6)
# Experiment: qHTS Assay for the Inhibitors of Schistosoma Mansoni Peroxiredoxins; further: nearly all actives have a fitted effect of over 60% in size
# Conditions: purified TGR, DTNB reduction, TNB absorbance 405 nm; series mostly up to 114 µM
# Summary of the method: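 First, TGR (20 nM dispensed) and NADPH were mixed with compound. Second, a 15 min room-temperature incubation followed. Third, further NADPH and then DTNB were added to start the reaction. Finally, TNB absorbance was monitored kinetically.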
# Potency means the concentration at half of the fitted maximal effect.
row,Compound,Potency
1,O=C(Nc1cccc([N+](=O)[O-])c1)N1CCc2ccccc2C1,inactive
2,Cc1ccc(CC2CC(=O)N(c3cc(C)ccc3C)C2=O)cc1 (configuration not stated),inactive
3,Cc1ccc(CNC(=O)C(=O)c2cn(CC(=O)N3CCCC3)c3ccccc23)cc1,inactive
4,Cc1cnc(C(=O)Oc2cccc(Cl)c2Cl)cn1,22.4 µM (active)
5,CNc1ccc(-c2nc(-c3ccco3)no2)cc1[N+](=O)[O-],inactive
6,Cc1nn(C(C)C(=O)Nc2ccc(C(C)C)cc2)c(=O)c2c1sc1ccccc12 (configuration not stated),inactive
7,COc1ccc(N2C(=O)CC(N3CCC(C(N)=O)CC3)C2=O)cc1 (configuration not stated),14.1 µM (active)
8,O=C(Nc1ccc(Sc2ccc(Br)cc2)cc1)c1ccco1,inactive
9,NS(=O)(=O)c1cccc(NC(=O)COC(=O)/C=C/c2ccco2)c1,6.31 µM (active)
10,CCC(C)NC(=O)CCCc1ccccc1 (configuration not stated),inactive
11,O=C(CSc1oc(-c2ccco2)nc1S(=O)(=O)c1ccccc1)c1ccc(Cl)cc1,inactive
12,Cc1ccc2oc(=O)c3cnn(CC(=O)N4CCN(c5cccc(Cl)c5)CC4)c3c2c1,inactive
13,Cc1ccc(-c2c3c(=O)n(C)c(=O)n(C)c3cn2-c2ccccc2O)cc1,inactive
14,COc1ccc(NC2CC(=O)N(C)C2=O)cc1 (configuration not stated),15.8 µM (active)
15,Cc1c(NC(=S)Nc2ccccc2)c(=O)n(-c2ccccc2)n1C,inactive
16,Cc1cccc(N2CCN(C(=O)CCn3c(=O)c4cccn4c4cccnc43)CC2C)c1 (configuration not stated),inactive
17,COc1cc(CC(=O)N/N=C/c2ccccc2)c([N+](=O)[O-])cc1OC,inactive
18,CCC(=O)N1CCc2cc(S(=O)(=O)NC(C(=O)Nc3ccc(C(C)=O)cc3)C(C)C)ccc21 (configuration not stated),inactive
19,O=C(Nc1ncc2c(n1)CC(c1ccco1)CC2=O)c1ccc(Cl)cc1 (configuration not stated),44.7 µM (active)
20,COc1cccc(-c2nnc3n(CCc4ccccc4)c(=O)c4ccccc4n23)c1O,inactive
21,COc1ccc(C2C=C(c3ccc(Br)cc3)Nc3nc(NS(C)(=O)=O)nn32)cc1 (configuration not stated),22.4 µM (active)
22,O=C1CC[C@H](O)CCN1[C@H](CSc1ccc(Br)cc1)Cc1ccccc1,inactive
23,Cc1cc(C(=O)Nc2cccc(C(F)(F)F)c2)c2c(C)nn(-c3cccc(F)c3)c2n1,inactive
24,Cn1c(=O)[nH]c(=O)c2c1nc(NCCc1ccccc1)n2Cc1ccc(F)cc1,inactive

row,Compound,Potency
1,COc1ccc(N2CCN(c3nc(-c4ccccc4F)nc4ccccc34)CC2)cc1,inactive
2,CCc1ccc(NC(=O)c2cc(S(=O)(=O)N3CCCC(C)C3)cn2C)cc1 (configuration not stated),inactive
3,CN(C)S(=O)(=O)c1cccc(NC(=O)COC(=O)/C=C/c2cccs2)c1,inactive
4,Cc1c(CNC(C)c2ccccc2)c(C(=O)O)c(C)n1Cc1c(F)cccc1Cl (configuration not stated),inactive
5,COc1cccc2sc(N(CCCN(C)C)C(=O)CCS(=O)(=O)c3ccccc3)nc12,2 µM (active)
6,O=C(CCS(=O)(=O)c1cc(Br)cc2c1N(C(=O)C1CC1)CC2)Nc1ccc(Br)cc1F,inactive
7,Oc1c(C(c2ccccc2Cl)N2CCOCC2)sc2nc(-c3ccco3)nn12 (configuration not stated),inactive
8,Cc1ccc(S(=O)(=O)c2c(Nc3cccc(Cl)c3)sc(C(=O)c3ccc4c(c3)OCO4)c2N)cc1,inactive
9,CCOC(=O)c1c(S(=O)(=O)N2CCCC(C(=O)NCc3cccc(C)c3)C2)c(C)n(C)c1C (configuration not stated),inactive
10,CC(C)(C)NC(=O)CSc1nc(-c2ccc(F)cc2)cc(C(F)(F)F)n1,inactive
11,Cc1ccc(Cl)cc1N1CCN(C(=O)CN2C(=O)COc3ccc(S(=O)(=O)N4CCOCC4)cc32)CC1,inactive
12,Cc1ccc(Cl)cc1NC(=O)NC1COc2ccccc2C1 (configuration not stated),inactive
13,O=C(CSc1oc(-c2ccc(F)cc2)nc1S(=O)(=O)c1ccc(Br)cc1)NC1CCCCC1,inactive
14,COc1ccc(-c2c3c(=O)n(C)c(=O)n(C)c3cn2NC(C)=O)cc1,inactive
15,Cc1ccc(-c2nc(CS(=O)CC(=O)N3CCN(c4ncccn4)CC3)c(C)o2)cc1 (configuration not stated),7.08 µM (active)
16,CC/C(O)=N\S(=O)(=O)c1ccc(N=NN(C)C)cc1,inactive
17,CNc1nnc(-c2ccco2)s1,inactive
18,COc1ccc(-n2c(=O)c3sc4ccccc4c3n(CC(=O)Nc3cccc(C)c3)c2=O)cc1,inactive
19,O=c1cc2nc(-c3ccccc3)nc(SCCOc3ccc(Cl)cc3)n2[nH]1,inactive
20,Cc1c(-c2ccccc2)cn2c1-c1ccc(C)n1CC2,35.5 µM (active)
21,CC(C)c1ccc(NC(=O)CN(C)S(=O)(=O)c2ccc3c(c2)c(=O)n(C)c(=O)n3C)cc1,inactive
22,COc1ccc(-c2nc(CS(=O)CC(=O)NCc3cccnc3)c(C)o2)cc1OC (configuration not stated),inactive
23,O=C(c1cc(-c2ccc(Cl)s2)nc2ccccc12)N1CCOCC1,inactive
